# TWEAK-Fn14 inh – inhibitors of TWEAK-Fn14 signaling, primary screen, luciferase reporter cells, uHTS. TWEAK-stimulated Fn14 reporter cells, luciferase luminescence, 8 h. inhibition, % at 10 µM. 360,000 compounds, 2% hits; in the data active = inhibition above about 50%
# HSF1 inhib – HSF1 inhibitors in luciferase reporter cells, primary screen, cell-based, NIH3T3, luminescence; activity change, negative = inhibition, % at 7.5 µM (by protocol); NIH3T3-HGL HSE-luciferase, MG132-induced, luminescence 8 h; stronger effect = lower value; AID 2098, 2009; 300,000 compounds, 0.77% hits;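 active = more than half of replicate wells show activity change below -50%, luminescence cut by over half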;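 also: luciferase reports HSF-1 transcriptional activity via heat shock element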
# LMP1 NFkB inh – EBV LMP1-driven NF-kappaB luciferase reporter inhibitors, primary screen, cell-based, luminescence, single point; LMP1-induced NF-kappaB luciferase reporter cells; inhibition, % at 12.5 µM; 350,000 compounds, 0.69% hits; AID 504558, 2011; in the data active = inhibition above about 41%
# HSF1 activator – HSF-1 activators, primary screen, NIH3T3-HGL cells, MG132 stress, luminescence, single point; NIH3T3-HGL HSF-1 luciferase reporter, 8 h; 100% = twice DMSO control signal; AID 504408, 2011; 300,000 compounds, 1.7% hits; activation, % at 9 µM;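 active = mean replicate activation of at least 50% with a set share of replicates each reaching 50%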
# TROY NFkB inh – inhibitors of TROY-driven NF-kB signaling, primary screen, Q293 LMP1-TROYcd cells, NF-kB luciferase, uHTS. AID 1347056, 2019. Q293 LMP1-TROYcd NF-kB luciferase reporter, 4 h. 360,000 compounds, 0.98% hits. inhibition, % at 10 µM;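 active = compounds whose plate-normalised and pattern-corrected inhibition of the luciferase reporter signal at the single screening dose is 50% or more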
# HSP90 refold inh – HSP90 inhibitors, primary screen, cell lysate, luminescence. inhibition, % at 5.6 µM. 290,000 compounds, 0.91% hits. Rabbit reticulocyte lysate, luciferase refolding luminescence, 3 h;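 active = inhibition above the screen-wide mean plus 3 SD, computed separately per campaign, cut at about 16% in these data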;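 also: inhibitors lower the luminescence because luciferase stays unfolded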
# Hits are given with their value; n = inactive; x = no result shown. Shown are actives, neighbours in structure and some others; about 4.7% of the full set was active somewhere.
SMILES,TWEAK-Fn14 inh,HSF1 inhib,LMP1 NFkB inh,HSF1 activator,TROY NFkB inh,HSP90 refold inh
COc1cc(C(=O)NCC(c2cccs2)N2CCOCC2)cc(Br)c1OCc1ccccc1 (stereo not given),n,x,n,x,n,x
COc1ccc(-c2cc3ccc(O)cc3oc2=O)cc1,n,n,n,51,n,n
COc1cc(-c2[nH]ncc2CN2CCCC2c2nonc2C)cc(OC)c1OC (stereo not given),n,n,n,n,n,n
Cc1ccc2cccc(NC(=S)NC(=O)c3ccccc3)c2n1,n,n,n,n,n,n
CC1CCCC(NC(=O)CCn2c(=S)oc3ccccc32)C1C (stereo not given),n,n,n,n,n,n
CN(Cc1ccc(Cl)cc1Cl)C(=O)C1CC(=O)N(Cc2ccco2)C1 (stereo not given),n,x,n,x,n,x
O=C(/C=C/c1ccc(NC(=O)c2ccccc2-c2ccccc2C(=O)O)cc1)c1ccccc1,59.0,n,n,n,n,n
COc1cccc(NC(=O)c2nc(S(C)(=O)=O)ncc2Cl)c1,74.4,n,n,n,53.0,n
OCC[C@@H]1C[C@H](O)[C@@H](O)[C@@]2(OCCCc3cc(Cl)ccc32)O1,n,x,x,x,n,x
CC(C)(C)c1ccc(C(=O)N2CCC2(C)C(=O)Nc2cccc3ncccc23)cc1 (stereo not given),n,x,x,x,n,x
O=C(OCn1ncc(Br)c(Br)c1=O)c1c(F)cccc1F,x,-95,x,n,x,n
CCN(CC)CCn1c(=S)[nH]c2cc(Cl)ccc2c1=O,n,n,n,n,n,n
Cc1ccccc1Cn1nnc(-c2ccc3c(c2)OCO3)n1,80,n,n,n,n,n
CCCC(CCC)C(=O)Nc1ccc2c(c1)N(C(=O)CCN1CCN(C)CC1)c1ccccc1CC2,n,-62.6,n,n,n,n
C=CC[C@@H](CC(=O)N(CCO)Cc1ccccc1)C(=O)NC[C@H](OC(=O)[C@@H](CC=C)Cc1ccc(F)cc1)c1ccccc1,52,x,n,x,n,x
CCS(=O)(=O)N1Cc2cc(C(=O)N(C)C)nc(-c3cccc(-c4ccc(F)cc4)c3)c2[C@H]1CCO,n,x,x,x,n,x
O=C(CSc1ccc(Cl)cc1)Nc1cccc(-c2nc3ncccc3o2)c1,71,n,n,n,67,n
CC1(C(=O)NCCCNc2ncc(C(F)(F)F)cc2Cl)C=CC2(CCCCC2)N1C(=O)c1ccccc1 (stereo not given),x,-69,x,n,x,x
C[C@@H]1CCCCO[C@H](CN(C)C(=O)Cc2ccccc2)[C@@H](C)CN([C@H](C)CO)C(=O)c2cc(NC(=O)Nc3ccccc3)ccc2O1,n,x,n,x,n,x
CCOC(=O)c1cc(C)sc1NC(=S)Nc1ccccc1,n,n,n,n,n,n
CC(C)C(=O)N1CCC1(C)C(=O)Nc1ccc(-n2cccc2)cc1 (stereo not given),n,x,x,x,n,x
COc1ccc(-n2c(SCc3ccc([N+](=O)[O-])cc3)nnc2-c2ccc(C)cc2)cc1,n,n,n,57,n,n
O=C(CN1C(=O)c2ccccc2C1=O)NNC1=NS(=O)(=O)c2ccccc21,n,n,42.2,n,n,n
CCN1C(=O)/C(=C/c2nc3ccccc3c(=O)n2-c2ccc(C)cc2)c2ccccc21,67.5,n,n,n,n,n
O=C(CCCC(=O)c1ccc(F)cc1)c1ccc(F)cc1,n,n,n,81.4,n,n
SMILES,TWEAK-Fn14 inh,HSF1 inhib,LMP1 NFkB inh,HSF1 activator,TROY NFkB inh,HSP90 refold inh
COc1ccccc1-c1cccc2nccn12,n,x,x,x,n,x
O=C(NC(c1ccc(Cl)cc1)c1ccsc1)C1CCN(Cc2cccc(Cl)c2)CC1 (stereo not given),n,x,x,x,n,x
O=S(=O)(c1ccc(Cl)c(NC(=S)Nc2cccc(O)c2)c1)N1CCOCC1,n,n,n,n,n,n
COC(=O)c1ccc(COc2cccc3c2CCN(Cc2ccccc2)C3=O)o1,n,n,n,n,n,n
O=C(CN(Cc1ccccc1Cl)S(=O)(=O)c1ccc(Cl)cc1)N/N=C/c1ccc(C(=O)O)cc1,n,-86,n,n,n,n
COc1cc(SC)ccc1C(=O)NCCOc1ccc(F)cc1,n,n,n,67.9,n,n
CC1(C(=O)NCc2cccc3ccccc23)CCN1C(=O)Cc1ccc(-c2ccccc2)cc1 (stereo not given),n,x,x,x,n,x
CCCCCCCCCCCCCCCC[n+]1ccc(C(N)=O)cc1,n,x,n,x,n,n
Cc1cc(C(=O)COC(=O)c2ccc[nH]c2=O)c(C)n1-c1ccccc1,58,n,47,n,71,n
COc1ccc(CCn2c(N)c(C(=O)NCc3ccco3)c3nc4ccccc4nc32)cc1,61.0,n,n,n,65.5,n
CC12CCC(O)CC1=CCC1C2CCC2(C)c3[nH]ncc3CC12 (stereo not given),n,x,n,x,51.0,x
COc1ccc(-c2csc(C(C)(O)c3ccc(OC)cc3)n2)cc1 (stereo not given),n,x,x,x,n,x
COc1ccc(C[C@H](N)C(=O)N[C@H]2[C@@H](O)[C@H](n3cnc4c(N(C)C)ncnc43)O[C@@H]2CO)cc1,93.3,x,n,x,n,x
CC(=O)Oc1c(C)cc(Cl)cc1C(=O)Nc1ccc([N+](=O)[O-])cc1Cl,88,n,n,56,n,n
CC(C)C(=O)Nc1nnc(-c2ccccc2)o1,n,n,n,n,n,n
COc1ccc(-c2cn3c(C)c(C(=O)N4CCN(c5ccc(F)cc5)CC4)sc3n2)cc1,n,n,n,n,n,67.7
Cc1ccc(S(=O)(=O)N(C)C[C@@H]2OCc3cn(nn3)CCCC(=O)N([C@H](C)CO)C[C@H]2C)cc1,n,x,x,x,n,x
Cc1ccccc1C(=O)O/N=C(\N)c1ccc([N+](=O)[O-])cc1,n,n,n,n,n,n
N#Cc1c(Cl)cccc1N1CCCC1,n,n,n,n,n,n
COCCCN1CCc2[nH]c(=S)[nH]c(=O)c2C1,n,n,n,58.1,n,n
Cc1cccnc1NC(=O)c1cc2c(=O)oc3ccccc3c2s1,n,n,n,n,n,n
Cc1ccc(NC(=O)c2cc(NC(=O)c3ccco3)ccc2N2CCOCC2)cc1,n,-64.0,n,n,n,n
C=C1C[C@@H]2C[C@@H]2CN(S(=O)(=O)c2ccc(C)cc2)[C@@H]1COCc1ccccc1,n,x,x,x,n,x
CCc1nc(N2CCN(S(=O)(=O)c3ccc(Br)cc3)CC2)c2c(C)c(C)sc2n1,n,n,n,76.7,n,n
Cc1ccc(Sc2c(C=O)c3ccccc3n2C)cc1,69,n,n,n,52,n
CC1(C)CC(=O)C2=C(C1)c1c(ccc3ccccc13)NC2c1cc([N+](=O)[O-])cc([N+](=O)[O-])c1O (stereo not given),n,n,n,n,53,n
